Reference: the supplement of paper PMC10849652
The full data set covers some 7,900 targets. This sample favours those with a hit. About 0.6% of all pairs of compound and target were hits. A number with no mark means an inactive call.

Columns and labels:
Assay in all cases: log2 fold change, soluble protein after heating vs DMSO (PISA); higher = thermal stabilisation; K562 cells, 10 uM, 30 min; active = over 0.2 and 3.5 SD of the protein, either way, in both replicates (recomputed)
erlotinib = compound: C#Cc1cccc(Nc2ncnc3cc(OCCOC)c(OCCOC)cc23)c1 [erlotinib]
Summary of the method: (§1)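 Aliquots of K562 cells (2×10^6 cells/mL) treated with 10 μM compound for 30 min were heated for 3 min over 48°C-58°C. After pooling and extraction in PBS with 0.5% NP-40 at 4°C, soluble protein from a 21,000xg, 90 min spin was quantified by TMTpro 16plex LC-MS/MS with channel sums equalised. Thermal stability is expressed against control samples, from duplicates, as a log2 fold change.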

[1] = compound: C/C(=N\NC(=O)C1=CC(=CC=C1)S(=O)(=O)N2CCOCC2)/C3=C(C=CC(=C3)Cl)O
Summary of the method: as §1

[2] = compound: C1=CC(=C(C=C1Cl)C2=NC3=NC=CN=C3C(=N2)NC4=CC=NC=C4)F
Summary of the method: as §1

[3] = compound: C1=CC(=CC=C1C2=NC3=C(N2)C=C(C=C3)C(=O)N)OC4=CC=C(C=C4)Cl
Summary of the method: as §1

[4] = compound: C1=CC2=C(C=CC(=C2)/C=C\3/C(=O)NC(=NCC4=CC=CS4)S3)N=C1
Summary of the method: as §1

[5] = compound: C1=CC2=NC=CN=C2C=C1/C=C/3\C(=O)NC(=O)S3
Summary of the method: as §1

[6] = compound: C1=CC=C(C=C1)C2=NC(=C(N2)C3=CC=NC=C3)C4=CC(=C(C=C4)Cl)O
Summary of the method: as §1

[7] = compound: C1=CC=C2C(=C1)C3=NNC4=CC=CC(=C43)C2=O
Summary of the method: as §1

[8] = compound: C1CCN(C1)C(=O)NC2=CC=CC(=C2)NC3=NC=C(C(=N3)NCCC4=CN=CN4)Br
Summary of the method: as §1

[9] = compound: C1CN(CCC1(CC2=CC=C(C=C2)Cl)N)C3=NC=NC4=C3C=CN4
Summary of the method: as §1

Chain of UniProt Q9UK59 (Q9UK59 whole entry, looked up): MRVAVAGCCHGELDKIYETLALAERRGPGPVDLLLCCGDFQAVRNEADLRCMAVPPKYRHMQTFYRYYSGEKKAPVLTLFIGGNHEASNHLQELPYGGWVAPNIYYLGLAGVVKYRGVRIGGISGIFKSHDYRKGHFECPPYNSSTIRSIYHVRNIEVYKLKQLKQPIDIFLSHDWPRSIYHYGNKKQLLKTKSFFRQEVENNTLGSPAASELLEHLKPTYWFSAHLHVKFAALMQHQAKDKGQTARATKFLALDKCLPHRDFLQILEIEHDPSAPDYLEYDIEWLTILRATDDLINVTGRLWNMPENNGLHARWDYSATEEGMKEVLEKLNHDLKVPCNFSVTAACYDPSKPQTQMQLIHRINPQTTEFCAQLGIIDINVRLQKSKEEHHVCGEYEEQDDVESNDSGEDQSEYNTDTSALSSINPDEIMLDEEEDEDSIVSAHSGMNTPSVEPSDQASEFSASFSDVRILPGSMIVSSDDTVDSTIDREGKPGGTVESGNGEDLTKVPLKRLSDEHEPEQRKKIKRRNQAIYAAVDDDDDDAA
Chain of UniProt Q96LJ7 (Q96LJ7 whole entry, looked up): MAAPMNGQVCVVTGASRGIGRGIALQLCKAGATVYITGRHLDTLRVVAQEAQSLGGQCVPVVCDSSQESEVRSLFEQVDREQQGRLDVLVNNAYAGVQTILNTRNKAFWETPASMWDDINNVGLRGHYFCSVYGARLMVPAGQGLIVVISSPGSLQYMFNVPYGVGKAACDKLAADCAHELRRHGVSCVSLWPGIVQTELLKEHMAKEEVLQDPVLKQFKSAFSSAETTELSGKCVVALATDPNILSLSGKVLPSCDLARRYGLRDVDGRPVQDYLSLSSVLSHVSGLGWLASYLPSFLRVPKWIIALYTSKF
Chain of UniProt Q9NV06 (Q9NV06 whole entry, looked up): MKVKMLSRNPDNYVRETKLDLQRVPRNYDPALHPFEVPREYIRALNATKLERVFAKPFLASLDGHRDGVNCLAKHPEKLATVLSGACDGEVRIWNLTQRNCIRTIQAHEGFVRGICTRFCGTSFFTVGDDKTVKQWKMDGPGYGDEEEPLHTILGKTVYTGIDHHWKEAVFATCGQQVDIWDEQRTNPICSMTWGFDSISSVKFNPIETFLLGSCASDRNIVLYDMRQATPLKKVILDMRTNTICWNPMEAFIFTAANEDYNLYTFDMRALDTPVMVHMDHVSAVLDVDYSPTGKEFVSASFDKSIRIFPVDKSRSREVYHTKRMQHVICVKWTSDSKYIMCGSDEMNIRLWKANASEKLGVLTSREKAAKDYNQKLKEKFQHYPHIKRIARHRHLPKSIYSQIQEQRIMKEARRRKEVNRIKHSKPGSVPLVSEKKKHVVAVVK
Chain of UniProt P53634 (P53634 whole entry, looked up): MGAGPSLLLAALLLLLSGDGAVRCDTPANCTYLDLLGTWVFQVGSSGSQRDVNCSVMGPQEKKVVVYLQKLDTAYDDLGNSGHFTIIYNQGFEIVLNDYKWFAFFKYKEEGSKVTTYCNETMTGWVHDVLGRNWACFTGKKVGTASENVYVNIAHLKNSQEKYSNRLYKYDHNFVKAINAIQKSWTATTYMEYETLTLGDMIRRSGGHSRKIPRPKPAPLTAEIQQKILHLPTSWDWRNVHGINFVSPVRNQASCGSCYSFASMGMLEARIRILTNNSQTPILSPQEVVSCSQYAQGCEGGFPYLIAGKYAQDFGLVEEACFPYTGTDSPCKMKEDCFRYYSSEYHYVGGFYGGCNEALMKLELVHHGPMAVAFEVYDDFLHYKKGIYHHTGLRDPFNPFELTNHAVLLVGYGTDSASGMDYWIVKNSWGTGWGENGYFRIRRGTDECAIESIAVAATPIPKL
Chain of UniProt Q96KP1 (Q96KP1 whole entry, looked up): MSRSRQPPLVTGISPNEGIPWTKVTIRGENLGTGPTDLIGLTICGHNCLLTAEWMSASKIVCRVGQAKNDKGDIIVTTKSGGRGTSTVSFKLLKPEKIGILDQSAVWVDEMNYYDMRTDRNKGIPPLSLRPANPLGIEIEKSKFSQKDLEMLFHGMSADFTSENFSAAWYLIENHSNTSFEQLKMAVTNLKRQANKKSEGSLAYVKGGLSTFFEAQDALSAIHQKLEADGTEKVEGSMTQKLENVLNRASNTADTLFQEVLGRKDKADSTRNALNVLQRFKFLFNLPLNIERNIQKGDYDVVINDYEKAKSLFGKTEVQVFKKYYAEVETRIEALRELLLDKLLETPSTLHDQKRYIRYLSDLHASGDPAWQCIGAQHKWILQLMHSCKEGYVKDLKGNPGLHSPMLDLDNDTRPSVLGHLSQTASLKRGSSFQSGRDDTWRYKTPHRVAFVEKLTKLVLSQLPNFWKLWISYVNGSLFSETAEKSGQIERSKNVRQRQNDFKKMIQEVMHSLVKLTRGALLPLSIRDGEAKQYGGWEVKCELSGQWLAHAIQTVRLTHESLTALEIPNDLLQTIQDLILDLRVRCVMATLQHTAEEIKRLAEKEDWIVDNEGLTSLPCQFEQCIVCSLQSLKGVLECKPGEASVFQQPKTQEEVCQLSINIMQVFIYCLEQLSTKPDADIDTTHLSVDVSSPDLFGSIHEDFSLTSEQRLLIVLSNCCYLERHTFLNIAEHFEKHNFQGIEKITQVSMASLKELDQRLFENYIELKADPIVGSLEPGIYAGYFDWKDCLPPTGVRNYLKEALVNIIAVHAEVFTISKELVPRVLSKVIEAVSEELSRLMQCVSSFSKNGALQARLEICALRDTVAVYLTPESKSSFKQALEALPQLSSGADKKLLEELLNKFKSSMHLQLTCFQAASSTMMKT
Chain of UniProt Q16850 (Q16850 whole entry, looked up): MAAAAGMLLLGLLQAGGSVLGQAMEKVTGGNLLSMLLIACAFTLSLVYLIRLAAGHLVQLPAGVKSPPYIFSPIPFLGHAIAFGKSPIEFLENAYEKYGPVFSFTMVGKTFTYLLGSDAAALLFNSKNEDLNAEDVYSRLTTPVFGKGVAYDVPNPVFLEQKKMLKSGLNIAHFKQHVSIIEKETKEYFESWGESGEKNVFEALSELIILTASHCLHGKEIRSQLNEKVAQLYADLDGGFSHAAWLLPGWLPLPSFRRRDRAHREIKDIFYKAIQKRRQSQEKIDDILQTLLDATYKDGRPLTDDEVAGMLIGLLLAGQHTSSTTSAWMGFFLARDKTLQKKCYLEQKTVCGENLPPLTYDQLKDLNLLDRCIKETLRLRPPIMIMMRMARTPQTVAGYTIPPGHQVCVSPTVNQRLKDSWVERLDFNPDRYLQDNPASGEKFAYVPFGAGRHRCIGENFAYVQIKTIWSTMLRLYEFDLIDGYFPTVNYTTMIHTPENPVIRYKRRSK
Chain of UniProt Q9NXF7 (Q9NXF7 whole entry, looked up): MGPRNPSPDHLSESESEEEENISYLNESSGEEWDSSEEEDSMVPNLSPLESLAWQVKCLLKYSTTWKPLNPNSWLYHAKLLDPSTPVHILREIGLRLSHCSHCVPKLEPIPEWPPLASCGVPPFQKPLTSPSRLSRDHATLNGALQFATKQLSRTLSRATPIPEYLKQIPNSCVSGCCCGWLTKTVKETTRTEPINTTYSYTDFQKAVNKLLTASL
Chain of UniProt Q9UPT5 (Q9UPT5 whole entry, looked up): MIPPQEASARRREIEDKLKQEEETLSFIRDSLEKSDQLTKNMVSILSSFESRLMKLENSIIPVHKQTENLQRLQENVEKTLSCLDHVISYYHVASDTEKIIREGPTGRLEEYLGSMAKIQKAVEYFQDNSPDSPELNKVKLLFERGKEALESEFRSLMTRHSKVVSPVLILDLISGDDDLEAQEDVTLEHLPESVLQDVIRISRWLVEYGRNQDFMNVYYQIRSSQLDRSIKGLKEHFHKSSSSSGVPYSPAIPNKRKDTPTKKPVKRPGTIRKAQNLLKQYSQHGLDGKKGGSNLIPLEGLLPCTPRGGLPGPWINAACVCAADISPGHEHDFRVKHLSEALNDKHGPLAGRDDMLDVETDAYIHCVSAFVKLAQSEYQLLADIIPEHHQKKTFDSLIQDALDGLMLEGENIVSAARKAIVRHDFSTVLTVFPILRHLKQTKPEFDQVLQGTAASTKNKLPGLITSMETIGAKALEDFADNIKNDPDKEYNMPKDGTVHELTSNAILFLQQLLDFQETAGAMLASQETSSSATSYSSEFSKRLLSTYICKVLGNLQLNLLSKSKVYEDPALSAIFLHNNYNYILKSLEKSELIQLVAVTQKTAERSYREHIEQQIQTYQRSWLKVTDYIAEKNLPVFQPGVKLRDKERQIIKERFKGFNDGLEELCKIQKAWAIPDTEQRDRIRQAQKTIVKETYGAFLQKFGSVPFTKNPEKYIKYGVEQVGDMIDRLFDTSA
Chain of UniProt Q96GG9 (Q96GG9 whole entry, looked up): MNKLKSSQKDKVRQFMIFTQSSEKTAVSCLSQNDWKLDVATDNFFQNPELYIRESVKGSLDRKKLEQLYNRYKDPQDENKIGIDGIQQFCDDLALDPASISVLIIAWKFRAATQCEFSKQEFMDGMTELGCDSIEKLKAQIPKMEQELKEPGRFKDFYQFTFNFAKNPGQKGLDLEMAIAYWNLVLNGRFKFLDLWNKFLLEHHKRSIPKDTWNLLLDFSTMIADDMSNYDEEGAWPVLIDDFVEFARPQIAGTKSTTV
Chain of UniProt Q9UBR2 (Q9UBR2 whole entry, looked up): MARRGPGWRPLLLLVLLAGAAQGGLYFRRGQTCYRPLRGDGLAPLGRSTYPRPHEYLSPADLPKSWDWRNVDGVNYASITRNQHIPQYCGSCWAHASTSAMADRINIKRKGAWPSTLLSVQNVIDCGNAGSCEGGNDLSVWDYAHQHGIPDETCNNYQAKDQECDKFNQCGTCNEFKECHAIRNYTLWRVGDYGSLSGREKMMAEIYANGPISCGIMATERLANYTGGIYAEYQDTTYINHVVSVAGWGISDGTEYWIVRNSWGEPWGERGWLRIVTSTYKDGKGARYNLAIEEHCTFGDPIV
Chain of UniProt P24534 (P24534 whole entry, looked up): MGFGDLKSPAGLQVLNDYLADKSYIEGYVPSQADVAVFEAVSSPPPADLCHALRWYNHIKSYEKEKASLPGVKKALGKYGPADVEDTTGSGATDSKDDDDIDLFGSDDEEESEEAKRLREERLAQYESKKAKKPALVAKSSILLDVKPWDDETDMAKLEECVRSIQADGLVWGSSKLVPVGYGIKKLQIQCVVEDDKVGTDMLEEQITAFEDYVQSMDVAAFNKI

| Target | log2 fold change (erlotinib) | log2 fold change [1] | log2 fold change [2] | log2 fold change [3] | log2 fold change [4] | log2 fold change [5] | log2 fold change [6] | log2 fold change [7] | log2 fold change [8] | log2 fold change [9] |
| --- | --- | --- | --- | --- | --- | --- | --- | --- | --- | --- |
| EXOC7 (UniProt Q9UPT5) | 0.032 | 0.074 | 0.001 | -0.042 | 0.048 | 0.016 | 0.011 | -0.016 | -0.023 | -0.014 |
| EEF1B2 (UniProt P24534) | -0.006 | 0.033 | -0.028 | -0.058 | 0.008 | -0.036 | 0.027 | 0.02 | 0.064 | -0.058 |
| DHRS1 (UniProt Q96LJ7) | -0.045 | 0.995 (active) | -0.02 | -0.105 | 0.353 | -0.034 | 0.813 (active) | -0.163 | -0.163 | -0.021 |
| DCAF16 (UniProt Q9NXF7) | 0.051 | 0.042 | 0.036 | 0 | -0.034 | -0.002 | -0.001 | 0.048 | 0.039 | -0.127 |
| ELOVL5 isoform 2 (UniProt Q9NYP7) | 0.03 | 0.117 | -0.087 | -0.005 | 0.084 | 0.122 | 0.068 | -0.068 | 0.031 | 0.008 |
| DCAF13 (UniProt Q9NV06) | -0.085 | -0.172 | -0.441 | 0.079 | -0.114 | -0.05 | -0.034 | -0.047 | 0.044 | -0.094 |
| FAM118B (UniProt Q9BPY3) | 0.164 | 0.098 | 0.195 | -0.084 | 0.123 | 0 | 0.044 | -0.021 | -0.045 | -0.023 |
| CTSC (UniProt P53634) | -0.002 | 0.016 | 0.022 | -0.031 | 0.014 | 0.004 | 0.028 | 0.009 | -0.02 | 0.138 |
| E2F4 (UniProt Q16254) | 0.021 | -0.003 | 0.019 | -0.003 | 0.029 | 0.043 | -0.064 | -0.02 | -0.071 | -0.022 |
| DAG1 (UniProt Q14118) | 0.055 | 0.067 | -0.043 | 0 | -0.038 | -0.037 | -0.154 | -0.06 | -0.009 | 0.035 |
| EPHX2 (UniProt P34913) | -0.01 | 0.213 | -0.008 | 0.2 | 0.09 | -0.004 | 0.038 | -0.032 | 0.123 | -0.001 |
| DNAJB12 (UniProt Q9NXW2) | -0.039 | -0.001 | 0.003 | 0.102 | 0.004 | 0.032 | 0.006 | -0.064 | 0.044 | 0.033 |
| DDX4 (UniProt Q9NQI0) | 0.576 | -0.071 | -0.23 | -0.056 | 0.006 | 0 | -0.305 | 0.006 | 0.053 | -0.273 |
| FAM50A (UniProt Q14320) | 0.015 | 0.051 | 0.054 | -0.017 | -0.009 | 0.062 | -0.019 | -0.001 | -0.026 | -0.065 |
| DPH5 isoform 5 (UniProt Q9H2P9) | 0 | 0.054 | 0.093 | 0.037 | 0.022 | 0.03 | 0.041 | 0.005 | 0.004 | 0.052 |
| DCUN1D1 (UniProt Q96GG9) | -0.038 | 0.052 | 0.041 | -0.009 | 0.015 | 0.001 | 0.021 | -0.014 | -0.017 | 0.024 |
| FADS1, A0A0A0MR51 | 0.016 | -0.11 | -0.049 | -0.134 | 0.09 | 0.05 | 0.231 (active) | -0.008 | -0.006 | 0.002 |
| CTSB (UniProt P07858) | 0.021 | -0.037 | 0.026 | 0.003 | 0.038 | 0.016 | 0.009 | -0.017 | 0.007 | 0.04 |
| DBR1 (UniProt Q9UK59) | 0.031 | 0.042 | -0.052 | 0.025 | -0.033 | 0.002 | 0.069 | 0.006 | -0.026 | 0.044 |
| DDX46 (UniProt Q7L014) | 0.053 | 0.23 | 0.134 | 0.081 | 0.034 | 0 | -0.023 | -0.022 | -0.062 | -0.141 |
| DNAJC19 (UniProt Q96DA6) | -0.009 | 0.014 | 0.055 | 0.001 | -0.005 | 0.04 | 0.052 | -0.022 | -0.012 | 0.016 |
| CYP51A1 (UniProt Q16850) | -0.09 | 0.019 | -0.248 | -0.002 | 0.007 | 0.018 | -0.096 | 0.089 | 0.014 | 0.137 |
| DHX36 (UniProt Q9H2U1) | -0.089 | 0.013 | -0.08 | 0.031 | -0.072 | 0.011 | 0.044 | -0.023 | 0.047 | -0.066 |
| DHFR (UniProt P00374) | 0.156 | 0 | -0.176 | -0.144 | 0.03 | 0.043 | 0.055 | 0.049 | -0.047 | -0.015 |
| EXOC2 (UniProt Q96KP1) | 0.07 | 0.083 | -0.027 | -0.045 | 0.05 | 0.006 | -0.013 | 0.054 | -0.014 | -0.119 |
| DAB2 (UniProt P98082) | 0.107 | 0.112 | 0.01 | -0.035 | 0.037 | 0.008 | 0.002 | 0.019 | -0.156 | -0.006 |
| CTSZ (UniProt Q9UBR2) | 0.053 | -0.025 | 0.027 | -0.047 | -0.013 | 0.023 | -0.017 | 0.073 | 0.057 | 0.09 |
| EIF4G3 isoform 3 (UniProt O43432) | 0.047 | 0.01 |  | -0.083 | 0.041 | -0.046 | -0.028 | 0.071 | -0.049 | -0.125 |
| ECH1 (UniProt Q13011) | -0.027 | 0.053 | 0.243 | 0 | 0.126 | -0.018 | 0.541 (active) | 0.361 (active) | -0.028 | -0.064 |
| EZH2 isoform 2 (UniProt Q15910) | -0.036 | 0.129 | 0.163 | 0.084 | 0.046 | 0.048 |  | 0.054 | -0.106 | -0.062 |
